PubChem BioAssay AID588852 (The Scripps Research Institute Molecular Screening Center, 2011)
The campaign covered roughly 360,000 compounds. About 4,600 (1.3%) were called active. The list comes from a sample in which actives are over-represented; it also holds similar structures and randomly drawn compounds. Values without a mark were called inactive.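 The calls were made as follows: active = percent inhibition above its own plate's cutoff, namely the mean of that plate's compound wells plus 3 SD; inactive = the rest.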

Biological target: Muscarinic acetylcholine receptor M1 (Homo sapiens) (UniProt P11229)
Sequence (P11229 whole entry, looked up): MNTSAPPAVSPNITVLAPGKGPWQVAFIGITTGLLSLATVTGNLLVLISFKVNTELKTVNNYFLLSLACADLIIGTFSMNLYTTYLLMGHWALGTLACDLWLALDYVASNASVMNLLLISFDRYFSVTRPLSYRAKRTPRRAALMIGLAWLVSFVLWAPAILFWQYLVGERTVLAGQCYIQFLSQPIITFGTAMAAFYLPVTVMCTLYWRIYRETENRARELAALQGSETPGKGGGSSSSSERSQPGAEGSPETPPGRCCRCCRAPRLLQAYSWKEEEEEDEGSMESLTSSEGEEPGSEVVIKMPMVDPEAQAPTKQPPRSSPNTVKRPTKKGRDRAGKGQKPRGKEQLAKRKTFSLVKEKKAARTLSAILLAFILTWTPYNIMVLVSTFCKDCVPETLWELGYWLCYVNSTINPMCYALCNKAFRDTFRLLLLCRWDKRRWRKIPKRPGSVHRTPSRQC
Experiment: human M1 muscarinic receptor antagonists, primary screen, CHO-K1 cells, Fluo-8 calcium fluorescence, 1536-well (AID 588852);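 also: peak over basal fluorescence ratio during 140 s after agonist addition; 0% = ACh EC80 plus DMSO and 100% = DMSO alone without agonist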
Settings: CHO-K1 hM1, Fluo-8 calcium fluorescence, ACh EC80 antagonist; at 3 µM; active compounds read high

| SMILES | inhibition |
| --- | --- |
| CC(C)(C)n1nnnc1C(c1cccs1)N(Cc1cccnc1)CC1CCCO1 (configuration not stated) | 79.4% (active) |
| O=C1NC(O)CCN1C1CC(O)C(CO)O1 (configuration not stated) | 4.13% |
| O=C(CSc1nnc2c(n1)[nH]c1ccccc12)NC1CCCCC1 | -3.99% |
| O=C(NCC1CCCO1)c1ccccc1-c1nc(-c2ccccc2Cl)no1 (configuration not stated) | 6.15% |
| C[C@@H]1CN([C@@H](C)CO)C(=O)c2cc(Br)cnc2O[C@H]1CN(C)Cc1ccc(-c2ccccc2)cc1 | -3.44% |
| Cc1ccc(S(=O)(=O)N2CC[C@H]3[C@@H](C2)C(=O)C[C@@H](c2ccccc2)N3S(=O)(=O)c2ccc(C)cc2)cc1 | -2.99% |
| CC1CN(S(=O)(=O)c2ccc(C(=O)NN3CCN(C)CC3)cc2)CC(C)O1 (configuration not stated) | 9.23% |
| CC(=O)N[C@@H](C)C(=O)N1CCC(n2nccc2NC(=O)CCCc2ccccc2)CC1 | -3.58% |
| COc1ccccc1C(=O)NN1C(=O)C2C3C=CC(O3)C2C1=O (configuration not stated) | 1.11% |
| CCOC(=O)N(Cc1ccccc1)C1CC1 | -16% |
| CC(=O)N1CCc2c(sc(NC(=O)CCS(=O)(=O)c3ccc(C)cc3)c2C(N)=O)C1 | -9.37% |
| CC1(Cc2cccc(C#N)c2)C(=O)Nc2ccc(-c3cccc(C(F)(F)F)c3)cc21 (configuration not stated) | -21.5% |
| COc1ccccc1C(=O)Nc1ccc(C)c(S(=O)(=O)N2CCCCC2)c1 | 5.17% |
| Cc1ccc(Cc2c(-c3ccco3)nc3ccc(Cl)cn23)cc1 | -22.8% |
| c1ccc(Cc2cc[n+](Cc3ccccc3)cc2)cc1 | 37.1% (active) |
| CCCCC(=O)NNC(=S)NC(=O)C(c1ccccc1)c1ccccc1 | 68.7% (active) |
| CCCCn1nnnc1C(c1cccc(OC)c1OC)N1CCN(C/C=C/c2ccccc2)CC1 (configuration not stated) | 34.7% |
| CN(CC#CCC(c1ccccc1)c1ccccc1)C(C)(C)C | 94.5% (active) |
| CC(=O)Nc1ccc(NC(=O)CSc2nnnn2C2CCCCC2)cc1 | -17.6% |
| O=C(Nc1ccccc1Cl)/C(Cl)=C(\Cl)S(=O)c1ccccc1 (configuration not stated) | -6.91% |
| COc1ccccc1CNC(=O)c1ccc(Cl)c(S(=O)(=O)N2CCCC2)c1 | -5.01% |
| CC(=O)c1c(N)n(C)c(=O)n(C)c1=O | -33.5% |
| CC(=O)Nc1ccc(-c2cn3cccnc3n2)cc1 | -2.56% |
| COc1ccccc1C(CNC(=O)c1cccc(S(=O)(=O)Nc2ccc(F)cc2)c1)N(C)C (configuration not stated) | 100% (active) |
| CCCN(CCC)S(=O)(=O)c1cc2c(cc1Br)CCN2C(=O)CC | -3.69% |
| CCOc1ccc(CCNC(=O)C2=C(C)C(=O)OC23CCC(C)CC3)cc1OCC (configuration not stated) | -7.29% |
| CCCC[C@@H]1CN=C(N)N1CCc1cc(C(F)(F)F)cc(C(F)(F)F)c1 | 51.9% (active) |
